Consider eleven compounds from PubChem BioAssay.

Experiment [1] is described as follows: compounds binding Alexa647 anti-His antibody – biochemical, small-molecule microarray, 635 nm fluorescence, artefact control for SMM control protein annotation, primary screen (AID 1128).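 Also: score merges feature fluorescence with signal-to-noise for each printed compound spot.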 The following applies: higher = more signal.
Experiment [2] deals with Human papillomavirus type 1a E7 protein (residues 1-88). Description: HPV1a E7 small-molecule binders, primary screen, biochemical, small-molecule microarray, residues 1-88, 635 nm (AID 1129). As to conditions: small-molecule microarray binding, fluorescence 635 nm; higher = more signal.
Experiment [3] has as its target Focal adhesion kinase 1 (Homo sapiens) (UniProt Q05397). Description: PTK2 protein binding on printed compound slides – biochemical, small-molecule microarray, 635/667 nm fluorescence, BSA, DTT, primary screen (AID 1130).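 Also: composite of spot emission at 667 nm and signal to noise over triplicate slides.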 As to conditions: 635 nm fluorescence, higher = more signal.
Experiment [4] relates to Fibrinogen (Alexa647-labelled). In words: Alexa647-fibrinogen binding to printed small molecules – biochemical, small-molecule microarray, 635/667 nm fluorescence, artefact control for SMM control-protein annotation, profiling panel (AID 1131).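 Also: z-score merges 667 nm fluorescence with per-spot signal-to-noise over triplicate slides.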 The following applies: fibrinogen-A647 binding fluorescence, higher = more signal.
Experiment [5] concerns the target Follistatin (Homo sapiens) (UniProt P19883). Description: FST protein binding to printed compounds – biochemical, small-molecule microarray, 635/667 nm fluorescence, primary screen (AID 1132). The following applies: 635 nm fluorescence, higher = more signal.
The target of experiment [6] is Fibroblast growth factor 2 (Homo sapiens) (UniProt P09038). Description: basic fibroblast growth factor binding to printed compounds – biochemical, small-molecule microarray, 635/667 nm fluorescence, primary screen (AID 1133). As to conditions: FGF2, fluorescence 635/667, higher = more signal.
Sequence of Fibroblast growth factor 2 (Homo sapiens) (P09038 whole entry, looked up): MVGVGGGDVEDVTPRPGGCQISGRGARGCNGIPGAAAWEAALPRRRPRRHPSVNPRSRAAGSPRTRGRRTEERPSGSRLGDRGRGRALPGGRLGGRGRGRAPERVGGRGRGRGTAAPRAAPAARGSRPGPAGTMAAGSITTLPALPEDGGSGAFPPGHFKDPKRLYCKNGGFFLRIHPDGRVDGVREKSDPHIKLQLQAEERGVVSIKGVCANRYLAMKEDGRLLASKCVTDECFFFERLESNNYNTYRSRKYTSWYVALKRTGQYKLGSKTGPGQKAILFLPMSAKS
The nature of experiment [7]: JC-1 mitochondrial potential readout, lung cancer cells – cell-based, A549, JC-1 fluorescence, basal, 24 h, 100 nL, profiling panel (AID 1138).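 Also: A549 lung adenocarcinoma cells under basal conditions with no added stimulus; test concentration not given here.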 As to conditions: higher = more signal.
The test system of a further experiment is Lefty1. Description: Lefty1 protein binding to printed compounds – biochemical, small-molecule microarray, 635/667 nm fluorescence, primary screen (AID 1139). As to conditions: fluorescence 635/667, higher = more signal.
Experiment [8] relates to wheat germ agglutinin (Triticum aestivum), Alexa647-labelled. Description: Alexa647-WGA lectin binding to printed small molecules – biochemical, small-molecule microarray, 635/667 nm fluorescence, artefact control for SMM control-protein annotation, profiling panel (AID 1140).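 Also: score merges 667 nm feature emission with signal to noise over triplicate slides.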 As to conditions: WGA-A647 binding, 635 nm fluorescence, higher = more signal.
Experiment [9] concerns the target Luciferin 4-monooxygenase (Photinus pyralis) (UniProt P08659). Description: inhibition of purified Photinus pyralis luciferase – biochemical, luminescence, purified enzyme, 2006 set, primary screen (AID 1141).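 Also: cell-free assay with purified firefly luciferase at 100 ng per well in PBS; test concentration not given here.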 The following applies: purified firefly luciferase, SteadyGlo luminescence, 30 min; higher = more signal, called active from +8 up or from −8 down.

Active and inactive are the calls of the source.

Sequence of Follistatin (Homo sapiens) (P19883 whole entry, looked up): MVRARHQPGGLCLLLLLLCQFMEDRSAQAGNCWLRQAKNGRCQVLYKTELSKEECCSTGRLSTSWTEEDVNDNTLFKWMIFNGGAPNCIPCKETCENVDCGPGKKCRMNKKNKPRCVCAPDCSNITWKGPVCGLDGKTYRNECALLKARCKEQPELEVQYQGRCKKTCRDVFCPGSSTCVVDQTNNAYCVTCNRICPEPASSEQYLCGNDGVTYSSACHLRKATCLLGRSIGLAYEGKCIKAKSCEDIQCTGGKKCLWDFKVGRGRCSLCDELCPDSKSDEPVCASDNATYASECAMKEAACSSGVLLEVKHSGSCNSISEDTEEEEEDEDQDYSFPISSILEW
Sequence of Luciferin 4-monooxygenase (Photinus pyralis) (P08659 whole entry, looked up): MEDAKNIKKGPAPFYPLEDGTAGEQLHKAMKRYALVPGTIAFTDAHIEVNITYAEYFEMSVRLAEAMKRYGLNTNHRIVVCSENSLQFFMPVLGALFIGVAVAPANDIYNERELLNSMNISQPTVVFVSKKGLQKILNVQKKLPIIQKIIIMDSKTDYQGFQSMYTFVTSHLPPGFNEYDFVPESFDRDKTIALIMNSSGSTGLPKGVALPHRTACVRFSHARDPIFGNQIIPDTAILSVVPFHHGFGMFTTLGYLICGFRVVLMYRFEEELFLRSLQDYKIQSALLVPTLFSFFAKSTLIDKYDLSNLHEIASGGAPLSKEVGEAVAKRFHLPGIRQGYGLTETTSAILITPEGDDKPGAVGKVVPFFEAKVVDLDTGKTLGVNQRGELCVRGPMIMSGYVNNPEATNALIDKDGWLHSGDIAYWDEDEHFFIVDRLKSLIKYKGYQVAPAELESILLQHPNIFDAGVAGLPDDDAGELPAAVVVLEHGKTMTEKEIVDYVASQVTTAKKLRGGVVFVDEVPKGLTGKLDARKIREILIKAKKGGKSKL
Sequence of Focal adhesion kinase 1 (Homo sapiens) (Q05397 whole entry, looked up): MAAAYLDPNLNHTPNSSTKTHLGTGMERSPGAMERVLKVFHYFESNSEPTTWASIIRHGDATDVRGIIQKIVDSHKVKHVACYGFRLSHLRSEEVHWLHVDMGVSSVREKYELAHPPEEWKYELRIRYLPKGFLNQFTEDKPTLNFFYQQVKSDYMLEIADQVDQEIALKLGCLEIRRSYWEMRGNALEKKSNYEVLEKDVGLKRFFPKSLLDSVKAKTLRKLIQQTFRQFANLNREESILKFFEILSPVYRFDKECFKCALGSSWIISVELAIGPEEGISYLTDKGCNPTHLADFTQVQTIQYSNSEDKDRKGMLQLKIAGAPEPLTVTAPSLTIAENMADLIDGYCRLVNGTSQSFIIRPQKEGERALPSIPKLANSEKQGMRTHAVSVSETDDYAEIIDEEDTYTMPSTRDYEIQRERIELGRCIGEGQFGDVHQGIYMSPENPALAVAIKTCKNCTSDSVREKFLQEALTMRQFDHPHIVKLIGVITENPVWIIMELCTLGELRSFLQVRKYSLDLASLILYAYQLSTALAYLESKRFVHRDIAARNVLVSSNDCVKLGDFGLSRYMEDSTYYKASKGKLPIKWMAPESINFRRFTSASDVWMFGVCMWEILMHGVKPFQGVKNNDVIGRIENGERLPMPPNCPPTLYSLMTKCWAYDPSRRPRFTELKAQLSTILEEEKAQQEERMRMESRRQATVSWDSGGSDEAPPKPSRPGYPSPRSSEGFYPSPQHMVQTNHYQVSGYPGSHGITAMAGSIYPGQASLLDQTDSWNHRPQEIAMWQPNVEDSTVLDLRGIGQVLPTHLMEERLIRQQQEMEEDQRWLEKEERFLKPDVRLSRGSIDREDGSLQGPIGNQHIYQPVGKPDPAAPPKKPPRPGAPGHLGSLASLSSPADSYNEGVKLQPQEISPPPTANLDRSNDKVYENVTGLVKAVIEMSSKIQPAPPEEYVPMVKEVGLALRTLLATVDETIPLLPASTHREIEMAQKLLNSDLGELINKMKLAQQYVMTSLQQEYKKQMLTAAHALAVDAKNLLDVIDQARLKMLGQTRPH

In the case of `CN(C)CCCC[C@@H]1NC(=O)[C@H]2C[C@@H](C(=O)NCCCCCN)[C@@H](c3cccc(OCCO)c3)N2C1=O`, the composite z-score in experiment [1] came out at 2.91; in experiment [2], 1.12; in experiment [3], 0.297; in experiment [4] it was 1.01; in experiment [5], 1.38; in experiment [6], 1.22. Also, the composite z-score in the experiment with Lefty1 amounted to 1.66; in [8], 1.48. The z-score was 0.129 in experiment [7] and -0.69 (inactive) in [9].

In the case of `COC(=O)[C@@]1(Cc2ccccc2)[C@H]2c3cc(C(=O)N4CCCC4)n(Cc4ccc(O)c(OC)c4)c3C[C@H]2CN1C(=O)c1ccccc1`, the composite z-score in experiment [1] is 0.882; in experiment [2], 1.27; in [3] it was 0.553; in experiment [4], -0.685; in [5] it was 0.284; in experiment [6], -0.638. For the same compound, the results for the composite z-score (in the experiment on Lefty1; in [8]) were -0.0456 and 0.504, respectively. Also, the z-score in [7] is 1.15; in experiment [9] it was 1.04 (inactive).

`C=C(C)[C@@H]1CC=C(C(O)C2C=CC3C(=O)NC(=O)C3N2Nc2ccc(Cl)cc2Cl)CC1` (stereo not given in full): the composite z-score in experiment [1] is 1.83; in [2], 1.2; in experiment [3], 1.33; in [4] it was 1; in experiment [5], 1.14; in [6], -0.853. In addition, the composite z-score in the experiment on Lefty1 was -0.336; in experiment [8], 1.34. Besides, the values for the z-score in [7] and in [9] were -1.25 and 0.022 (inactive), respectively.

`C=C(CCCC)/C(=C/C[C@H](OC(C)=O)c1ccccc1OCCO)c1cnc2ccccc2c1`: the composite z-score is 0.528 in experiment [1]; 0.545 in [2]; -0.0464 in experiment [3]; -0.128 in experiment [4]; 0.891 in experiment [5]; 0.481 in experiment [6]. The composite z-score in the experiment on Lefty1 was 0.861; in experiment [8], 0.664. The z-score was 1.76 in experiment [7] and -0.895 (inactive) in experiment [9].

As for `CCCC[C@H]1C[C@@H]1[C@@H]1N(P(=O)(c2ccccc2)c2ccccc2)C[C@@](O)(c2ccccc2)CC12CC2`, the composite z-score in [1] was 0.127; in [2], 0.973; in experiment [3], 0.663; in experiment [4], 0.955; in [5] it was 0.208; in experiment [6] it was 0.0514. In addition, the composite z-score was -1.06 with Lefty1 and 0.727 in [8]. Besides, the z-score in [7] was -1.57; in experiment [9], 2.35 (inactive).

In the case of `CC(C)CN1C(=O)[C@@]2(c3ccc([N+](=O)[O-])cc3)CC(=O)N(C3CCCCC3)[C@@H]2c2ccc(CO)cc21`, the composite z-score in experiment [1] was -0.75; in experiment [2], -1.07; in experiment [3] it was -0.0035; in experiment [4], -1.05; in experiment [5], -1.29; in experiment [6], -0.875. Also, the results for the composite z-score (with Lefty1; in experiment [8]) were -0.919 and 0.428, respectively. The z-score in [7] was 0.766; in [9], 0.791 (inactive).

Turning to `O=C1OCCC=C[C@H]2OC34C=CCN(c5ccc(Cl)cc5)C(=O)[C@H]3N(CCCO)C(=O)[C@@H]4C12` (stereo not given in full), the composite z-score is -0.598 in [1]; -1.88 in experiment [2]; -0.22 in [3]; -0.867 in [4]; -0.0633 in experiment [5]; -0.584 in experiment [6]. The figures for the composite z-score (in the experiment with Lefty1; in experiment [8]) were 0.196 and -0.0198, respectively. Moreover, the figures for the z-score in [7] and in experiment [9] were 0.0491 and -0.352 (inactive), respectively.

In the case of `CC(C)OC(=O)C=C1C[C@@H](c2cccc(Cl)c2)O[C@@H](c2cccc(Cl)c2)O1`, the composite z-score was 1.72 in experiment [1]; 0.824 in experiment [2]; 0.526 in experiment [3]; -0.105 in experiment [4]; -0.545 in experiment [5]; -0.122 in [6]. In addition, the composite z-score is -1.1 in the experiment on Lefty1 and 0.751 in experiment [8]. The z-score is -0.143 in experiment [7] and 0.924 (inactive) in [9].

On to `COC(=O)c1c(CC[C@@H](CO)NC(=O)NCCc2c[nH]c3ccccc23)oc(C(=O)Cc2ccccc2)c1C(=O)OC`, for which the composite z-score in experiment [1] stood at 0.108; in [2], 0.27; in experiment [3], 0.131; in experiment [4], 0.273; in experiment [5], 0.368; in experiment [6] it was 0.251. Moreover, the composite z-score with Lefty1 was 0.456; in [8] it was 0.0707. In addition, the z-score is -0.364 in experiment [7] and 0.521 (inactive) in experiment [9].

For the compound `C=CCOC(=O)[C@H]1[C@@H]2C(=O)O[C@@H](c3ccccc3)[C@@H](c3ccccc3)N2[C@@H](c2ccc(OCCOC(=O)[C@@H]3C[C@@H]4C(=O)N5CCC[C@H]5C(=O)N4[C@@H]3c3cccc(OCCO)c3)cc2)[C@]12C(=O)Nc1ccc(I)cc12`, the composite z-score in experiment [1] came out at 1.55; in [2], 1.2; in [3], 0.402; in experiment [4], 0.726; in experiment [5], 1.45; in experiment [6] it was 1.4. The figures for the composite z-score (in the experiment on Lefty1; in [8]) were 1.38 and 0.458, respectively. Besides, the values for the z-score in [7] and in [9] were -0.838 and -1.12 (inactive), respectively.

Turning to `O=C(NCc1ccccc1)[C@@H]1c2ccccc2C(=O)N(C2Cc3ccccc3C2)[C@H]1c1ccc(CO)cc1`, the composite z-score in experiment [1] turned out to be 0.526; in [2], 1.17; in [3] it was 0.166; in experiment [4], 0.299; in [5] it was 0.957; in experiment [6], 0.892. Besides, the composite z-score in the experiment on Lefty1 amounted to 0.459; in experiment [8] it was 1.1. Further, the z-score in experiment [7] was 0.353; in experiment [9], 0.111 (inactive).
